Compound activity (PubChem BioAssay)
Most compounds without a hit are left out; they make up all but 3.6% or so of the library.
NFkB transloc pot = enhancers of NFkB p65 translocation in HUVEC – imaging, IL-1B stimulus, high-content imaging, primary screen; HUVEC IL-1B NFkB p65 nuclear translocation imaging; activation, % at 2 µM; 94,000 compounds, 0.3% hits; AID 819, 2007;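 active = activation above 40%, about the mean plus 3 SD, also judged a hit on visual image review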;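 also: percent activation is computed from the nuclear over cytoplasmic p65 intensity ratio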
NFkB transloc inh = inhibitors of IL-1B driven NFkB p65 nuclear import, primary screen, imaging, HUVEC, IL-1B stimulus, high-content imaging; HUVEC IL-1B NFkB p65 nuclear translocation imaging; AID 796, 2007; inhibition, % at 2 µM; 94,000 compounds, 0.43% hits;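 active = inhibition above about 30% together with a positive call from visual inspection of the well image, limit read from the data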;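 also: nuclear over cytoplasmic p65 intensity ratio measured by imaging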
ERb SRC1 inh = inhibitors of ERβ-SRC1 coactivator interaction, primary screen, biochemical, TR-FRET, ERβ LBD, SRC-1 peptide; TR-FRET ER-beta LBD / SRC1-Cy5 peptide binding; receptor agonist-loaded with 1 µM estradiol; inhibition, % at 25.6 µM; Estrogen receptor beta (Homo sapiens), Q92731; 86,000 compounds, 1.3% hits;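 active = compounds whose percent inhibition of the receptor-coactivator binding signal exceeds about 50% in the single-dose screen, limit read from the data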
Target sequence (Q92731 whole entry, looked up, the tested form may be a part): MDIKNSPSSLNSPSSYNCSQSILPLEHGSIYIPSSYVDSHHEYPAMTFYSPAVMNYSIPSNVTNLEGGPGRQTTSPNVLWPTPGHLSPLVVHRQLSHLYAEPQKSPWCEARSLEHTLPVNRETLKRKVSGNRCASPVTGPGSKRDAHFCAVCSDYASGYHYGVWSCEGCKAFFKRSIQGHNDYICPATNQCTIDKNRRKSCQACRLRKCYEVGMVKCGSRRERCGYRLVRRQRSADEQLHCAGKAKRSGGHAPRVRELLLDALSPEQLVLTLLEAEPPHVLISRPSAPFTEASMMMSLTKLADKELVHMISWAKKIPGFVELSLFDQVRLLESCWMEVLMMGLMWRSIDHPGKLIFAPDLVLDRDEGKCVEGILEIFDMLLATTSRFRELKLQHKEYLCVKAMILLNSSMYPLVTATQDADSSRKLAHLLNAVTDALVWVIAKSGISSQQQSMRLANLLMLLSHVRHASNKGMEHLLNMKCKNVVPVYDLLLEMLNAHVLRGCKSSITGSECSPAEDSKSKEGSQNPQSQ
HUVEC tox IL1B = cytotoxicity in IL-1B stimulated HUVEC, primary screen, cytotoxicity control for IL-1B NFkB translocation project, imaging, Hoechst nuclear count, IL-1B stimulus. HUVEC cell count loss. 94,000 compounds, 0.41% hits. cell count reduction, % at 2 µM. AID 845, 2007;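 active = cell count reduction more than 3 SD above the screen-wide mean, cut at about 70% in these data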
ERa SRC1 pot = enhancers of ERα–SRC-1 coactivator binding, primary screen, biochemical, TR-FRET, ERα LBD, low estradiol; Estrogen receptor (Homo sapiens), P03372; TR-FRET ERalpha-LBD/SRC-Cy5 coactivator binding, 2 h; 100 = basal binding, no effect; coactivator binding (% of control), % at 25.6 µM; 86,000 compounds, 1.3% hits; AID 639, 2007; in the data active = activity above about 200%;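 also: binding measured in presence of low estradiol as agonist stimulus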
ERa SRC1 inh = ERα–SRC-1 coactivator interaction inhibitors, primary screen, biochemical, TR-FRET, ERα LBD, estradiol-bound; Estrogen receptor (Homo sapiens), P03372; TR-FRET ER-alpha LBD / SRC-1 peptide; inhibition, % at 25.6 µM; 86,000 compounds, 1.7% hits; in the data active = inhibition above about 50%
Of the large screens only hits and unclear results are named; the others gave an inactive call; [ ] = dose if it differs, or a comment.

O=C(c1ccc2ccccc2c1)N1CCN(c2ccc([N+](=O)[O-])c(N3CCOCC3)c2)CC1	NFkB transloc pot 45 (no result: ERb SRC1 inh, ERa SRC1 pot, ERa SRC1 inh)
CCN1C(=O)c2cccc3c(NC(=O)c4ccc(OC)c(OC)c4)ccc1c23	none
COC(=O)c1sc(NC(C)=O)c(C(=O)OC)c1C	none (no result: NFkB transloc pot, NFkB transloc inh, HUVEC tox IL1B)
Cc1ccc(-c2nnc(N3CCN(C(=O)CN4C(=O)c5ccccc5C4=O)CC3)c3ccccc23)cc1	ERa SRC1 inh 58
COCCOC(=O)c1[nH]c2c(c1C)C(=O)CC(c1ccco1)C2 (stereo unspecified)	ERa SRC1 inh 51.3 (no result: NFkB transloc pot, NFkB transloc inh, HUVEC tox IL1B)
O=S(=O)(NCCc1csc(-c2cccnc2)n1)c1cccs1	none (no result: ERb SRC1 inh, ERa SRC1 pot, ERa SRC1 inh)
CCC(C)[C@@H](C(=O)Nc1ccc(OC)c(OC)c1)N1Cc2ccccc2C1=O (stereo partly specified)	none
Cc1ccc2oc(=O)c3cnn(CC(=O)N4CCCc5ccccc54)c3c2c1	ERa SRC1 pot 265.4[fluorescence artefact?]
Cc1ccc(-c2nnc3ccc(SCC(=O)N4CCc5ccccc54)nn23)cc1	ERa SRC1 pot 238[fluorescence artefact?]
Cc1ccc(C(=O)COc2ccccc2C(=O)Nc2ccccc2)cc1	none (no result: ERb SRC1 inh, ERa SRC1 pot, ERa SRC1 inh)
CCCCN1CC(O)=C(c2nc(-c3ccc(Cl)cc3)cs2)C1=N	ERa SRC1 pot 256[fluorescence artefact?], ERa SRC1 inh 64[fluorescence artefact?]
COc1ccc2[nH]c(=O)c(CN(Cc3nnnn3Cc3ccco3)C3CCCCC3)cc2c1	none
Nc1ccc2nc(-c3ccc(N)c(Cl)c3)[nH]c2c1	ERb SRC1 inh 54.1[fluorescence artefact?], ERa SRC1 inh 92.5[fluorescence artefact?]
Cc1nc(Nc2ccc3c(c2)OCCO3)c2oc3ccccc3c2n1	NFkB transloc pot 87.1
Cc1c(C(=O)N2CCN(c3ccccc3)CC2)sc2ncnc(N3CCN(c4ccccc4)CC3)c12	ERa SRC1 pot 399.9[fluorescence artefact?]
COc1ccc(-c2nn(C)c(=O)c3ccccc23)cc1NS(C)(=O)=O	none
Cc1ccc2c(Cl)cc(Cl)c(OCC(=O)NCc3ccco3)c2n1	ERb SRC1 inh 83.9, ERa SRC1 inh 93.3[fluorescence artefact?]
Nc1ccc(Cl)cc1/C(=N/O)c1ccccc1	none (no result: NFkB transloc pot, NFkB transloc inh, HUVEC tox IL1B)
O=C(N/N=C/c1ccc([N+](=O)[O-])s1)c1cccc(Br)c1	ERa SRC1 inh 76.1[fluorescence artefact?]
CCOc1ncccc1C(=O)OCC(=O)Nc1cc(C(=O)OC)ccc1C(=O)OC	ERa SRC1 pot 372[fluorescence artefact?] (no result: NFkB transloc pot, NFkB transloc inh, HUVEC tox IL1B)
COc1ccc(CN2CC(C(=O)NCCCN3CCN(C)CC3)CC2=O)cc1 (stereo unspecified)	none
CCCCCn1c(SCC#N)nc2cc(C(=O)NCC3CCCO3)ccc2c1=O (stereo unspecified)	ERa SRC1 pot 248.3[fluorescence artefact?], ERa SRC1 inh 55.7[fluorescence artefact?]
Cn1cc(-c2nnc(-c3ccccc3)o2)c2ccccc21	none
Cc1ccc(-c2nc(NC(=O)CSc3nnnn3-c3ccccc3)ns2)cc1	ERa SRC1 pot 219
COc1ccccc1NC(=O)CSc1nnnn1-c1ccc(C)cc1	NFkB transloc pot 41
COc1ccc(OC)c(NC(=O)C2CCN(c3cc(-c4ccccc4)nc4ncnn34)CC2)c1	ERb SRC1 inh 55.7[fluorescence artefact?]
Cc1c(NC2=C(Cl)C(=O)N(c3ccccc3)C2=O)c(=O)n(-c2ccccc2)n1C	none
CN1CCN(c2ccc([N+](=O)[O-])cc2/C=N/NC(=O)c2ccc(F)cc2)CC1	NFkB transloc inh 30.1 (no result: ERb SRC1 inh, ERa SRC1 pot, ERa SRC1 inh)
O=C(COC(=O)c1ccco1)NCc1ccco1	none
O=C(CSc1nnc(CNc2cccc(C(F)(F)F)c2)n1Cc1ccco1)NCc1ccco1	NFkB transloc pot 69
CCOC(=O)Cc1c(C)nc2c(-c3cccc(Br)c3)c[nH]n2c1=O	none (no result: NFkB transloc pot, NFkB transloc inh, HUVEC tox IL1B)
NS(=O)(=O)c1ccc(CCNC(=O)C2Cc3ccccc3CN2C(=O)c2ccco2)cc1 (stereo unspecified)	none (no result: ERb SRC1 inh, ERa SRC1 pot, ERa SRC1 inh)
NC(=O)CSc1nnc2sc3ccccc3n12	none
CCSc1nnc(NC(=O)C2Cc3ccccc3CN2C(=O)c2ccco2)s1 (stereo unspecified)	ERa SRC1 inh 52.5
O=C(O)C1CCCCC1C(=O)Nc1cccc2ccccc12 (stereo unspecified)	none
CCCOc1cccc(C(=O)Nc2cccnc2)c1	NFkB transloc pot 40.1
CC(C)n1c(C(O)c2ccc3c(c2)OCO3)nc2ccccc21 (stereo unspecified)	none (no result: NFkB transloc pot, NFkB transloc inh, HUVEC tox IL1B)
CCn1c(=NC(=O)c2ccc(N3C(=O)CCC3=O)cc2)sc2c(OC)ccc(OC)c21	ERa SRC1 pot 403 (no result: NFkB transloc pot, NFkB transloc inh, HUVEC tox IL1B)
CCOc1cc(OCC)cc(C(=O)Nc2cccnc2)c1	none (no result: NFkB transloc pot, NFkB transloc inh, HUVEC tox IL1B)
Cc1cccc(OCc2nnc(N)s2)c1C	none (no result: ERb SRC1 inh, ERa SRC1 pot, ERa SRC1 inh)
COc1cc(-c2csc(C)n2)ccc1O	none
CCOC(=O)c1ccc(NC(=O)NC2CC3CCC(C2)N3Cc2nnnn2C(C)(C)C)cc1 (stereo unspecified)	none
Cc1nc(SC2C=CS(=O)(=O)C2)n[nH]1 (stereo unspecified)	none
NC(=S)n1[nH]c(-c2ccc([N+](=O)[O-])cc2)c(N=Nc2ccc(O)cc2)c1=O	ERa SRC1 inh 91.8
CC(=O)C1=C(C)NC(SCC(=O)c2ccc(F)cc2)=C(C#N)C1c1ccco1 (stereo unspecified)	none
Cc1ccc2oc(-c3cccc(NC(=O)c4cc(-n5cnnc5)ccc4Cl)c3)nc2c1	ERa SRC1 pot 245.1
Clc1ccc(SCc2cn3ccsc3n2)cc1	ERa SRC1 pot 365.6[fluorescence artefact?]
COc1ccc(-c2cc(C(F)(F)F)nc(-n3cc(Br)cn3)n2)cc1	NFkB transloc pot 53.7
CCOC(=O)c1ccc(-c2c(C(=O)OCC)oc3cc(O)c(CC)cc3c2=O)o1	none
O=C(Nc1ccccc1)N1CCN(c2ncccn2)CC1	none
Cn1c(C(O)c2ccc3c(c2)OCO3)nc2ccccc21 (stereo unspecified)	NFkB transloc inh 98.1, HUVEC tox IL1B 84.0
COc1ccc(C(=O)Nc2ccccc2C(N)=O)cc1	none
N=C1C(c2nc(-c3ccc(Cl)cc3)cs2)=C(O)CN1CCCN1CCOCC1	none
CCOC(=O)c1ccccc1NC(=O)c1ccc(Cl)c(S(=O)(=O)N2CCOCC2)c1	none
CCOC(=O)Cc1ccc(NS(=O)(=O)c2ccc(SC)cc2)cc1	ERa SRC1 inh 54.0
O=C(NC1CCCCC1)c1ccc(CNc2ccccc2)o1	NFkB transloc inh 34, HUVEC tox IL1B 86
O=C(NCCCN1CCC(Cc2ccccc2)CC1)C1CC(=O)N(C2CCCCCC2)C1 (stereo unspecified)	none
Cc1noc(C)c1COc1ccc(C(=O)OCc2nnc(-c3ccc(Cl)cc3)o2)cc1	none
Cc1c(Cl)cccc1NC(=O)CN1CCC(C(O)(c2ccccc2)c2ccccc2)CC1	NFkB transloc inh 49 (no result: ERb SRC1 inh, ERa SRC1 pot, ERa SRC1 inh)
